The sample as a whole holds a higher share of hits than the screen did.
TTR transcr act: TTR transcription activators in neuroblastoma reporter cells, primary screen, cell-based, luminescence, SH-SY5Y, TTR promoter Gaussia luciferase; actives 1.3% (n = 92,000); 100% = recombinant luciferase protein wells; activation, % at 16.7 µM; AID 1117267, 2014;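 active = activation above the mean of all tested compounds plus 3 SD, cut at about 9.5% in these data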;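 also: cells exposed to compounds for one day before reading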
TTR inh HuH7: TTR promoter reporter inhibitors in hepatoma cells, counter-screen for TTR transcription activator project, cell-based, luminescence, HuH7 hepatoma. shares compounds with TTR transcr act. HuH7 TTR promoter-Gaussia luciferase reporter. inhibition, % at 16.7 µM. actives 4% (n = 1,100). AID 1117279, 2014;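 active = average inhibition above the solvent-only control wells' mean plus 3 SD, cut at about 15% in these data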;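 also: inhibitors lower well luminescence so higher value means more inhibition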
TTR act confirm: TTR transcription activators, retest, confirmation, cell-based, luminescence, SH-SY5Y, triplicate. AID 1117280, 2014. 1,100 tested, under 10 active. SHSY5Y TTR promoter Gaussia luciferase; 100% = purified Lucia enzyme wells, no cells. shares compounds with TTR transcr act. activation, % at 16.7 µM;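 active = mean activation above a set limit taken from the earlier primary screen, cut at about 11% in these data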
Hits are given with their value; 0 = inactive.

SMILES | TTR transcr act | others
O=C(O)c1cccc(C(=O)c2cccc3ccccc23)c1 | 0
O=C(CSCC(=O)Nc1cccc2ccccc12)Nc1cccc2ccccc12 | 0
Cc1ccc(S(=O)(=O)N(C)C)cc1NC(=O)c1cccs1 | 0
CCc1nc2c(OCCC3CCCCC3)cccn2c1N(C)C(=O)c1ccc(OC)cc1 | 0
O=C(NCCCCNC(=O)c1cccs1)c1cccs1 | 0
NC(=O)c1sc2nc3c(c(-c4ccco4)c2c1N)CCC3 | 0
O=c1[nH]c2ccccc2nc1-c1nnnn1Cc1ccccc1 | 0
CCCOc1ccc(N2C(=O)CC(SC(=NC)Nc3ccc(F)cc3)C2=O)cc1 (stereo not given) | 0
O=C(c1cc(C2CC2)on1)N(C1CCCCC1)C1CCCCC1 | 0
CCCCC(=O)Nc1cc(C)c(NC(=O)c2cccs2)cn1 | 0
Cc1ccc([N+](=O)[O-])cc1NC(=O)Cc1cccs1 | 0
COC(=O)[C@]12C[C@H](CC(=O)N3CCN(C(=O)C4CC4)CC3)C(=O)N(Cc3cccc4ccccc34)C1=C[C@H](COCc1ccccc1)O[C@@H]2C | 0
CCCC(=O)OC[C@H]1CN([C@H](C)c2ccccc2)S(=O)(=O)c2c(F)cccc2O1 | 0
COC(=O)[C@]12C[C@H](CC(=O)N3CCCCC3)C(=O)N(Cc3cccc4ccccc34)C1=C[C@H](C(C)C)O[C@@H]2C1CC1 | 0
CCCCNc1nc2sc3c(c2c(=O)n1-c1cccc(Cl)c1)CCN(C)C3 | 102 | TTR inh HuH7=0;TTR act confirm=0
COc1ccc(C(=O)N2CCCc3ccccc32)cc1 | 0
Cc1ccc(NC(=O)CC2SC(=NC3CCCCC3)NC2=O)cc1 (stereo not given) | 0
COc1ccc2cc(C(C)=O)c(=O)oc2c1 | 0
COc1ccc(-n2nnnc2/C=C\Nc2ccc(C)cc2)cc1 | 0
C[C@H]1CN([C@@H](C)CO)C(=O)CCCn2nncc2CO[C@H]1CN(C)C(=O)Nc1cccc(Oc2ccccn2)c1 | 0
Cc1ccccc1NC(=O)OC1CC2CC1[C@H]1CCCCN1[C@H]2Cc1ccccc1 (stereo not given in full) | 0
CN1CCCC(C)(C(=O)Nc2cccc(Oc3ccccc3)c2)C1 (stereo not given) | 0
CCOC(=O)C1CCCN(Cc2cc(Br)c(OC)cc2OC)C1 (stereo not given) | 0
O=C(Nc1ccc(Cl)cc1)NN1CCCCCC1 | 17 | TTR inh HuH7=0;TTR act confirm=0
CCN1CCN(S(=O)(=O)c2cccc3nsnc23)CC1 | 0
SMILES | TTR transcr act | others
CCOc1ccccc1CNCCNCC(C)O (stereo not given) | 0
COc1ccc(C(=O)C(C)C(C)=O)c(OCc2ccccc2)c1OC (stereo not given) | 14 | TTR inh HuH7=0;TTR act confirm=0
Cc1ccc(OCC(O)CN2CCOCC2)cc1C (stereo not given) | 0
N#Cc1ccccc1OCC(=O)N(Cc1nnc(-c2ccccc2Cl)o1)C1CC1 | 0
COc1ccc(-c2nc(C)c(C(C)=O)n2O)cc1 | 0
CCOC(=O)[C@]12CCCC=C1N(Cc1ccc(OC)cc1)C(=O)[C@@H]2CC(=O)NCc1cccc(C(F)(F)F)c1 | 0
COCC(=O)Oc1cc(-c2ccc(C)cc2C)c(OC(=O)COC)c(-c2ccc(C)cc2C)c1 | 0
O=C1OCc2ccc(NC(=O)C3CC3)cc21 | 21 | TTR inh HuH7=0;TTR act confirm=0
CCCCOc1ccc(Cc2c(O)nc(SC)[nH]c2=O)cc1 | 9.9 | TTR inh HuH7=0;TTR act confirm=0
COCCN(CC(=O)Nc1cccc(C)c1C)C(=O)Cc1cccs1 | 0
Cc1ccc2cccc(S(=O)(=O)Nc3ccc4c(c3)OCO4)c2n1 | 14.0 | TTR inh HuH7=0;TTR act confirm=0
O=C(CSc1nnc(NC(=O)c2ccco2)s1)NCc1ccc2c(c1)OCO2 | 21 | TTR inh HuH7=0;TTR act confirm=0
CC(=O)Nc1ccc(C(=O)NCCN2CCOCC2)cc1 | 0
Cn1nnnc1NCc1cccc(Cl)c1 | 0
O=C1COc2ccccc2C(c2nc3ccccc3[nH]2)N1Cc1ccccc1 (stereo not given) | 0
Cc1cccc(C(=O)NC(=S)NC(C)c2ccccc2)c1 (stereo not given) | 0
COc1cccc(CC2(CO)CCCN(Cc3cn[nH]c3-c3ccccc3)C2)c1 (stereo not given) | 10 | TTR inh HuH7=0;TTR act confirm=0
Cc1cc(C)n(C(=O)Cn2nc(C)c(Cl)c2C)n1 | 0
Cn1cc([N+](=O)[O-])c(C(=O)n2cccn2)n1 | 0
COc1ccc(NC(=O)Cn2c(NCC(C)O)nc3ccccc32)cc1Cl (stereo not given) | 0
CCCCNS(=O)(=O)c1ccc(NS(=O)(=O)c2c(C)cc(C)cc2C)cc1 | 0
CC1(C(=O)NCc2ccc(C(F)(F)F)cc2)CCN1Cc1ccc(-c2ccccc2)o1 (stereo not given) | 0
N#Cc1ccc(C(=O)OCC(=O)Nc2cccnc2Cl)cc1 | 16 | TTR inh HuH7=0;TTR act confirm=0
Cc1cc(C)n(C(=O)CNc2cccc(Cl)c2C)n1 | 11 | TTR inh HuH7=0;TTR act confirm=0
COc1ccc2c(c1)/C(=N/OC(=O)c1cccs1)CCC2 | 0
SMILES | TTR transcr act | others
Cc1cnc(C(=O)OCC(=O)N(CC(C)C)C2CCS(=O)(=O)C2)cn1 (stereo not given) | 0
CCOc1ccc(-c2nc(CSCC(=O)NC3CCCc4ccccc43)c(C)o2)cc1 (stereo not given) | 0
CC(C)(C)NC(=O)C(CCc1ccccc1)n1c(=O)c(-c2cc3ccccc3[nH]2)nc2ccccc21 (stereo not given) | 0
CSc1ncccc1C(=O)OCC(=O)NCc1cccs1 | 0
COc1cccc(CNC(=O)C(C(=O)NCc2cccc(OC)c2)c2ncc(C(F)(F)F)cc2Cl)c1 | 0
COc1cc(-c2nnc(SCC(=O)Nc3ccc(C(=O)O)cc3)o2)cc(OC)c1OC | 0
c1ccc(Sc2ncnc3c2oc2ccccc23)nc1 | 18.4 | TTR inh HuH7=20.1;TTR act confirm=0
COc1ccc(C)cc1NC(=O)C1CCC(CNc2c(N3CCOCC3)c(=O)c2=O)CC1 (stereo not given) | 0
Nc1nc(Nc2cccc(F)c2)nc(N2CCOCC2)c1[N+](=O)[O-] | 12 | TTR inh HuH7=0;TTR act confirm=0
Cc1cc2nc(-c3ccco3)cc(C(F)(F)F)n2n1 | 0
CCSc1nc2sc3c(c2c(=O)n1-c1ccccc1C)CCN(C)C3 | 0
Cc1ccccc1CN1CCN(S(=O)(=O)c2cccc3nsnc23)CC1 | 12 | TTR inh HuH7=0;TTR act confirm=0
O=C(Nc1ccc(N2C(=O)CC(c3ccccc3)C2=O)c(Cl)c1)c1ccccn1 (stereo not given) | 37.5 | TTR inh HuH7=0;TTR act confirm=0
CC(CCN1C(N(C)C)=NC[C@@H]1C)c1ccccc1 (stereo not given in full) | 0
Cc1nn(-c2ccc(N3CCOCC3)nn2)c(C)c1CCC(=O)NCc1ccc(F)cc1 | 0
CCN(Cc1ccncc1)C(=O)c1ccc(C)c(S(=O)(=O)N2CCCCC2)c1 | 0
Cc1nonc1OC(C)CNCCNc1ccc([N+](=O)[O-])cc1 (stereo not given) | 11.2 | TTR inh HuH7=0;TTR act confirm=0

From PubChem BioAssay
